PubChem BioAssay (NCATS)
Records with an inconclusive call do not appear. Active and inactive are the calls of the source. Calls come from the whole dose curve; as a rule, active = well fitted inhibition curve with a large enough effect; inconclusive = small, poorly fitted or top-dose-only effect; inactive = flat fitted curve, though single readings scatter.

Columns and labels:
Assay in all cases: qHTS profiling for inhibitors of Plasmodium falciparum proliferation (AID 504749); note: nearly all actives have a fitted effect of over 60% in size
ATS95 = conditions: P. falciparum in erythrocytes, SYBR Green DNA, 72 h; series mostly up to 28.7 µM
Method in brief: (§1)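 Fluorescence of SYBR Green-bound parasite DNA, read at 485/535 nm, served as the growth measure. Infected erythrocytes were cultured with compound 72 h; artemisinin (0.29 uM) and DMSO wells defined the normalization range.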

C2A = conditions: P. falciparum in erythrocytes, SYBR Green DNA, 72 h; series mostly up to 28.7 µM
Method in brief: as §1

CP215 = conditions: P. falciparum in erythrocytes, SYBR Green DNA, 72 h; series mostly up to 28.7 µM
Method in brief: as §1

CP217 = conditions: P. falciparum in erythrocytes, SYBR Green DNA, 72 h; series mostly up to 28.7 µM
Method in brief: as §1

CP237 = conditions: P. falciparum in erythrocytes, SYBR Green DNA, 72 h; series mostly up to 28.7 µM
Method in brief: as §1

CP238 = conditions: P. falciparum in erythrocytes, SYBR Green DNA, 72 h; series mostly up to 28.7 µM
Method in brief: as §1

CP250 = conditions: P. falciparum in erythrocytes, SYBR Green DNA, 72 h; series mostly up to 12.8 µM
Method in brief: as §1

CP252 = conditions: P. falciparum in erythrocytes, SYBR Green DNA, 72 h; series mostly up to 12.8 µM
Method in brief: as §1

CP265 = conditions: P. falciparum in erythrocytes, SYBR Green DNA, 72 h; series mostly up to 12.8 µM
Method in brief: as §1

CP266 = conditions: P. falciparum in erythrocytes, SYBR Green DNA, 72 h; series mostly up to 12.8 µM
Method in brief: as §1

CP269 = conditions: P. falciparum in erythrocytes, SYBR Green DNA, 72 h; series mostly up to 28.7 µM
Method in brief: as §1

CP305 = conditions: P. falciparum in erythrocytes, SYBR Green DNA, 72 h; series mostly up to 28.7 µM
Method in brief: as §1

CP325 = conditions: P. falciparum in erythrocytes, SYBR Green DNA, 72 h; series mostly up to 28.7 µM
Method in brief: as §1

CP329 = conditions: P. falciparum in erythrocytes, SYBR Green DNA, 72 h; series mostly up to 28.7 µM
Method in brief: as §1

GB4 = conditions: P. falciparum in erythrocytes, SYBR Green DNA, 72 h; series mostly up to 28.7 µM
Method in brief: as §1

HB3 = conditions: P. falciparum in erythrocytes, SYBR Green DNA, 72 h; series mostly up to 28.7 µM
Method in brief: as §1

P93_24 = conditions: P. falciparum in erythrocytes, SYBR Green DNA, 72 h; series mostly up to 28.7 µM
Method in brief: as §1

PAD = conditions: P. falciparum in erythrocytes, SYBR Green DNA, 72 h; series mostly up to 28.7 µM
Method in brief: as §1

PC26 = conditions: P. falciparum in erythrocytes, SYBR Green DNA, 72 h; series mostly up to 28.7 µM
Method in brief: as §1

SC27B = conditions: P. falciparum in erythrocytes, SYBR Green DNA, 72 h; series mostly up to 28.7 µM
Method in brief: as §1

Measured: Potency

Oc1ccc2c3c1O[C@H]1[C@@H](O)CC[C@@]4(O)C(C2)N(CC2CCC2)CCC314 (stereo not given in full)
inactive: all assays above

CC(C)(O)C1C2OC(=O)C1[C@]1(O)C[C@H]3O[C@]34C(=O)O[C@H]2[C@]14C (stereo not given in full) (tested in a mixture with another compound)
inactive: all assays above

CCCC[N+]1(C)C2CC(OC(=O)C(CO)c3ccccc3)CC1C1OC12 (stereo not given)
inactive: all assays above

CNC(C)[C@@H](O)c1ccc(O)cc1 (stereo not given in full)
inactive: all assays above
